# Only a selection was taken, and hits are over-represented in it overall.
# mHTT CaM bind – mutant huntingtin-calmodulin interaction inhibitors – biochemical, AlphaScreen, primary screen; P42858; AlphaScreen His-mHTT/GST-CaM binding, luminescence; inhibition, % at 15 µM; 190,000 tested, 3.6% active; AID 1671202, 2021;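 further: 0% = both proteins with DMSO and 100% = one protein alone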
# Pf apPOL inh – Pf-apPOL inhibitors, biochemical, fluorescence; Plasmodium falciparum apicoplast DNA polymerase (apPOL); Recombinant Pf-apPOL, molecular beacon fluorescence, 1.5 h; inhibition, % at 10 µM; 210,000 tested, 0.25% active
# Numbers without * were called inactive; / = not tested or not shown. No stated cut-off is given here; in the data, active means inhibition above about 50%; inactive means the rest.
SMILES,mHTT CaM bind,Pf apPOL inh
COc1ccc(Br)cc1C=Nc1ccccn1,4,0
O=C(CN1C(=O)/C(=C/c2ccc(C(F)(F)F)cc2)Sc2ccccc21)N1CCCC1,14,4
COc1cccc(C2C=C(c3ccc(Cl)cc3)Nc3ncnn32)c1OC (stereo not drawn),58*,-5
COc1ccc(O)c(C2NC(C)(C(=O)O)C3C(=O)N(Cc4ccccc4)C(=O)C23)c1 (stereo not drawn),5,2
CC(C)CC(=O)Nc1cccn2nc(C3CC3)nc12,-10,3
CN(C)c1ccc(C(=O)N2CCC(CCOc3cccc(F)c3)CC2)cc1,15,-4
Cc1nc(C)c(-c2cnc(NS(=O)(=O)c3cc(C(F)(F)F)cc(C(F)(F)F)c3)nc2)s1,/,-12
Cc1cc(C)c2sc(N(CCN(C)C)C(=O)c3ccccc3[N+](=O)[O-])nc2c1,84*,6
Fc1ccc(-c2nnc(-c3ccc(Br)o3)o2)cc1,-1,-2
CC(=O)N1CC(C(=O)NCc2ccccn2)CCC1c1ccc(F)c(C)c1 (stereo not drawn),80*,-15
Cc1ccc(C)c(Oc2cc(NC(=O)CCCn3nc(C)c([N+](=O)[O-])c3C)cc([N+](=O)[O-])c2)c1,1,0
COc1ccc(C)cc1N(CC(=O)Nc1cccc(Br)c1)S(C)(=O)=O,41,-4
CCN1c2cc(C)ccc2-n2cccc2C12CCN(C(=O)Nc1ccccc1OC)CC2,66*,-1
Cc1nn(-c2ccc(C(=O)N(C)Cc3ccccc3)cc2)c2c1C(=O)CC(C)(C)C2,36,-3
CC(=O)Nc1cccc(N=Cc2cc(Cc3ccccc3)ccc2O)c1,95*,1
O=C(Nc1c[nH]c2ccccc12)N1CCN(c2cccc(C(F)(F)F)c2)CC1,59*,-5
CN(C)CC(O)Cn1c2ccccc2c2ccccc21 (stereo not drawn),1,-10
O=C(/C=C/c1ccccc1)NC(Nc1cccnc1)C(Cl)(Cl)Cl (stereo not drawn),31,0
O=C(NCc1ccccc1F)c1cc2n(n1)CCCN(Cc1ccc(Cl)cc1)C2=O,6,0
COc1cc(/C=C2/C(=O)N(c3ccc(Cl)c(Cl)c3)N=C2C)cc(OC)c1O,67*,2
COc1ccc(C(=O)Oc2ccc3c(c2)OC(=Cc2cccc(OC)c2OC)C3=O)cc1,-6,-5
CCC(C(=O)Nc1ncc(S(=O)(=O)c2ccc([N+](=O)[O-])cc2)s1)c1ccccc1 (stereo not drawn),61*,-2
CCOc1nc(Nc2ncc(O)[nH]2)nc2ccc(C)cc12,4,-3
COc1cc(C(=O)Nc2ccccc2NC(C)=O)cc(OC)c1OC,3,-7
O=C1CCC[C@@H]2C[C@@]3(C[C@@H]4CCN1[C@H]24)Nc1cc(Cl)ccc1NC3=NCc1ccccc1,62*,-3
SMILES,mHTT CaM bind,Pf apPOL inh
Fc1ccc(C2CC(c3ccc(Cl)cc3)Nc3ncnn32)cc1 (stereo not drawn),58*,3
CCOc1ccc2c(=O)c(Oc3ccc(OC)cc3)c(C)oc2c1,-6,-3
CC(C)(C)n1nc2c(c1NC(=O)c1cccc(Cl)c1)CSC2,39,-7
COc1cc2c(cc1OC)CN(C(=O)C(c1ccccc1)n1cccc1)CC2 (stereo not drawn),65*,6
CCc1ccc(-c2csc(Nc3cccc(OC)c3)n2)cc1,67*,2
Cc1ccnc(NC(c2ccc([N+](=O)[O-])cc2)c2ccc3cccnc3c2O)c1 (stereo not drawn),100*,-8
CCN(CC)CCC(c1ccc(N(C)C)cc1)c1c(OC)cc(OC)c2c1OC(=O)CC2c1ccc(OC)cc1 (stereo not drawn),98*,-9
O=C(Nc1ccc(Cl)cc1)N1CCC(N2CCN(Cc3ccccc3)C2=O)CC1,2,-1
O=C(Nc1ccccc1F)N1CCC2(CC1)Nc1cc(F)ccc1-n1cccc12,33,5
COCCn1cc2c3c(cccc31)CN(C(=O)COc1ccccc1)CC2,55*,-1
Cc1cc2oc(C(=O)Nc3nc4ccc(S(C)(=O)=O)cc4s3)c(C)c2cc1C,-1,0
Cc1cc(Br)c(S(=O)(=O)N2CCN(c3ccccc3)CC2)cc1C,-2,-8
O=C1CCN(S(=O)(=O)c2cccs2)CCN1,-14,-4
Cn1c(N2CCC(C(=O)NCc3ccccc3)CC2)cc(=O)n(C)c1=O,27,2
O=C(NCCCN1CCOCC1)c1nn2c(c1Cl)NC(c1ccco1)CC2C(F)(F)F (stereo not drawn),2,1
O=C1OC(c2ccc(F)cc2)=N/C1=C\c1ccccc1,11,-1
O=C(CC1(O)C(=O)N(Cc2ccc(Cl)cc2)c2ccccc21)c1cccc([N+](=O)[O-])c1 (stereo not drawn),93*,-2
COc1cc(C(Nc2cccc(C)n2)c2ccc3ccc(C)nc3c2O)ccc1O (stereo not drawn),97*,-79
O=C(Nc1cccc2cccnc12)c1cccc([N+](=O)[O-])c1,-1,1
CCNC(=O)C1CC(c2ccccc2)CN(C(=O)c2ccccc2)C1 (stereo not drawn),-4,2

# High-throughput results (PubChem BioAssay)
